Our source for the Potency values is PubChem BioAssay (NCATS).

Inconclusive results are not listed. Calls of active or inactive are those of the source. Unless noted, the call rests on the fitted dose curve; in most records, active means well fitted curve in the direction sought with a large enough effect; inconclusive means small, poorly fitted or top-dose-only effect, or another doubt; inactive means no such curve, though single readings can be large; an effect the other way counts as inactive or inconclusive.

Experiment [1] concerns the target Voltage-gated inwardly rectifying potassium channel KCNH2 (Homo sapiens) (UniProt Q12809). Kind of experiment: qHTS Assay for Small Molecule Inhibitors of the Human hERG Channel Activity (AID 588834).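 Further: top concentration of the series differs between compounds; lower thallium flux fluorescence means stronger hERG block; nearly all actives have a fitted effect of over 50% in size.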 A digest of the protocol: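 hERG-BacMam U2OS, 2000 cells/well; 0.7X FluxOR loading 1 hr RT dark; cpd ~10 min 37 °C; stim buffer; FDSS fluorescence 2 min @ 1 s; AC50 Hill fit.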
(Quantitative high-throughput screening tests each substance at several concentrations.)

For experiment [2], the target named is Luciferin 4-monooxygenase (Photinus pyralis) (UniProt P08659). Kind of experiment: Biochemical firefly luciferase enzyme assay for NPC (AID 624030).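 Further: purified P. pyralis luciferase at 10 nM with luciferin and ATP substrate; series mostly up to about 59 µM; nearly all actives have a fitted effect of over 70% in size.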 In outline: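 Counter-screen for direct inhibition of the luciferase enzyme by approved-drug library compounds, run at 10 nM enzyme in 50 mM Tris acetate (final). Luminescence was read within 5 min of enzyme-buffer addition and normalized to PTC124 versus DMSO (0%).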

The nature of experiment [3]: S16 Schwann cell PMP22 intronic element beta-lactamase assay (AID 624044; calls by dose curve; further: nearly all actives have a fitted effect of over 15% in size; further: potency means the concentration at half of the fitted maximal effect). A digest of the protocol:
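Rat S16 Schwann cells with beta-Lac driven by a PMP22 intronic element, compound-treated 24 h at 37 °C. LiveBLAzer FRET B/G read: 460 nm normalized to potassium clavulanate vs DMSO; 535 nm FRET as viability; concentration-effect curves classified.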

A short description of experiment [4]: S16 Schwann cell PMP22 intronic element firefly luciferase assay (AID 624032). Further: nearly all actives have a fitted effect of over 30% in size. Further: potency means the concentration at half of the fitted maximal effect. A digest of the protocol:
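Rat S16 Schwann cells stably carrying a PMP22 intronic element-driven Fluc reporter were seeded overnight, then exposed to compounds for 24 h at 37 °C. Luminescence was normalized to PTC124 (positive control) and DMSO (0% activity).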

The nature of experiment [5]: S16 Schwann cell viability assay (CellTiter-Glo assay) (AID 624031).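 Further: native untransfected S16 rat Schwann cells; series mostly up to about 58 µM; nearly all actives have a fitted effect of over 70% in size.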 A digest of the protocol: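 Counter-screen for cytotoxicity: parental S16 rat Schwann cells lacking the PMP22 reporters, treated 24 h with compound, viability from cellular ATP by CellTiter-Glo luminescence, normalized to DMSO (0%) and no-cell wells.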
Background: ATP-based viability assays read luminescence as a measure of living cells.

Luciferin 4-monooxygenase (Photinus pyralis), sequence (P08659 whole entry, looked up): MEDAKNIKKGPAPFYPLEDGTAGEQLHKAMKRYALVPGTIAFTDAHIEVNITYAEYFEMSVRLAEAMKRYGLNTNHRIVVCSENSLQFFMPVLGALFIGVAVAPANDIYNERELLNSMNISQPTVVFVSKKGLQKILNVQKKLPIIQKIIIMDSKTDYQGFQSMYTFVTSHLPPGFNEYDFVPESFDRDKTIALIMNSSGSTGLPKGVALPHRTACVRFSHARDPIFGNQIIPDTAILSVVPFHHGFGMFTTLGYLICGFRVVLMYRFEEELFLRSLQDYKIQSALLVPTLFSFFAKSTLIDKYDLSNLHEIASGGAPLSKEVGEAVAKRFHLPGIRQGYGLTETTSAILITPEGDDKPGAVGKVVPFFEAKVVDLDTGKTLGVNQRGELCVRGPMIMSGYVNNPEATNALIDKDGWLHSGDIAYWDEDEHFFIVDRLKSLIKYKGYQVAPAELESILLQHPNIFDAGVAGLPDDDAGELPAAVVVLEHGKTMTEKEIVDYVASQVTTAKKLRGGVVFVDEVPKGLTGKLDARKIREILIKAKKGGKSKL
Voltage-gated inwardly rectifying potassium channel KCNH2 (Homo sapiens), sequence (Q12809 whole entry, looked up): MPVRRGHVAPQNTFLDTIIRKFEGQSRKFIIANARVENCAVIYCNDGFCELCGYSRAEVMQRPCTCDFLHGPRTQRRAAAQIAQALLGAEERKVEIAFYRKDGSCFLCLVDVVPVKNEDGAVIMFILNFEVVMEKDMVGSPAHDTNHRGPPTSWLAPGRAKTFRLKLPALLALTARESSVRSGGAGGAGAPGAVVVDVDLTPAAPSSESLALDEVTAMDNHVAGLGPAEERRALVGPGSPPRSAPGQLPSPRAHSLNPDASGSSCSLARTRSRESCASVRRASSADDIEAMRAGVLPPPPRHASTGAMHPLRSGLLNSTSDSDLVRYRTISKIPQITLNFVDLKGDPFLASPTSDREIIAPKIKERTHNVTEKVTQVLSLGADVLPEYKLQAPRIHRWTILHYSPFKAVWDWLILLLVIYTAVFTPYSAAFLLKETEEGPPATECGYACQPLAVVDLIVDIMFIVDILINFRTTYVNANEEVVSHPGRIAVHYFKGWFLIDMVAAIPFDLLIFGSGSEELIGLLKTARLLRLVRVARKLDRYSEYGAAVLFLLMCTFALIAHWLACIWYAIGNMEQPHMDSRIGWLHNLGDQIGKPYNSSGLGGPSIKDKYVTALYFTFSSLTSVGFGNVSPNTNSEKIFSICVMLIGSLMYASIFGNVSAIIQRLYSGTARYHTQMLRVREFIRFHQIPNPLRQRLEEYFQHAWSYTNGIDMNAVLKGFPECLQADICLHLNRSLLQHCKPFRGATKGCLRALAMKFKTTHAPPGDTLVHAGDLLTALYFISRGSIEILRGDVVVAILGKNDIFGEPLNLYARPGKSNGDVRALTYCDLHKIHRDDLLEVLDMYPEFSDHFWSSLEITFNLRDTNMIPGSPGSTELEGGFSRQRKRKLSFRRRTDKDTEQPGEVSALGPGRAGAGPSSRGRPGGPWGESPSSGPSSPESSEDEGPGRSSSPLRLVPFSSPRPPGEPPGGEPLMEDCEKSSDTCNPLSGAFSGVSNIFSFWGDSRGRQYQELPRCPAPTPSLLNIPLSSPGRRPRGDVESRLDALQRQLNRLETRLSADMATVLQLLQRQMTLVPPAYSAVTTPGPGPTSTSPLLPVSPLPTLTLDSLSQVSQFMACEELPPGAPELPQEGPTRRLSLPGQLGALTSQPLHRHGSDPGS

Turning to `CC(C)COCC(CN(Cc1ccccc1)c1ccccc1)N1CCCC1` (stereo not drawn), the Potency result in experiment [1], in experiment [2] and in experiment [3] was “inactive” each time.
Take `CCCCNc1c(C(=O)OCC)c(C)nc2c1cnn2CC`: the Potency entry in experiment [1], in experiment [2] and in experiment [3] was “inactive” in each case.
Turning to `CCOC(=O)C1=C(C)NC(C)=C(C(=O)OC)C1c1cccc(Cl)c1Cl` (stereo not drawn), the Potency result in experiment [2] and in experiment [3] was “inactive” in each case.
Regarding `C[N+](C)(C)CCCCCCCCCC[N+](C)(C)C`, the Potency result in experiment [1] and in experiment [4] was “inactive” throughout.
`NC(=O)c1cn(Cc2c(F)cccc2F)nn1`: the Potency entry in experiment [2] and in experiment [4] was “inactive” in each case.
Take `CN1C[C@H](C(=O)N[C@]2(C)O[C@@]3(O)[C@@H]4CCCN4C(=O)[C@H](Cc4ccccc4)N3C2=O)C[C@@H]2c3cccc4[nH]cc(c34)C[C@H]21`: the Potency entry in experiment [2] and in experiment [3] was “inactive” each time.
`CN(C(=O)CCCOc1ccc2[nH]c(=O)ccc2c1)C1CCCCC1`: the Potency entry in experiment [1], in experiment [2] and in experiment [3] was “inactive” in each case.
Regarding `CN(C)CCN(Cc1cccs1)c1ccccn1`, the Potency entry in experiment [2] and in experiment [4] was “inactive” each time.
In the case of `CCCN(CCC)CCc1cccc2c1CC(=O)N2`, the Potency result in experiment [2] and in experiment [4] was “inactive” throughout.
On to `Nc1c2c(nc3ccccc13)CCCC2O` (stereo not drawn), for which the Potency entry in experiment [2] and in experiment [4] was “inactive” throughout.
Regarding `NC1=NCC2c3ccccc3Cc3ccccc3N12` (stereo not drawn), the Potency entry in experiment [2], in experiment [5] and in experiment [4] was “inactive” each time.
In the case of `O=C(CCCN1CCC(O)(c2cccc(C(F)(F)F)c2)CC1)c1ccc(F)cc1`, the Potency entry in experiment [2] and in experiment [4] was “inactive” each time.
As for `CCCCCCCC/C=C\CCCCCCCC(=O)NCc1ccc(O)c(OC)c1`, in experiment [2], the Potency entry was “inactive”. In addition, the Potency is 4.55 µM (active) in experiment [4] and 12.6 µM (active) in experiment [3].
In the case of `FC(F)(F)c1ccccc1-n1ccnc1`, the Potency entry in experiment [1], in experiment [2], in experiment [4] and in experiment [3] was “inactive” in each case.
`c1cc(CN2CCCCC2)cc(OCCCNc2nc3ccccc3s2)c1`: the Potency entry in experiment [2], in experiment [4] and in experiment [3] was “inactive” throughout.
